# Most compounds without a hit are left out; they make up all but 18% or so of the library.
# TDP1 cell noCPT: qHTS for Inhibitors of human tyrosyl-DNA phosphodiesterase 1 (TDP1): qHTS in cells in absence of CPT; DT40 Tdp1-/- hTDP1 cells, no CPT, ATP luminescence, 48 h; Potency, µM (top dose mostly 46.2 µM), inactives show at the top dose activity change, negative = growth inhibition, most hits filed as inhibitors; 420,000 compounds, 15% hits; AID 686978, 2013; further: potency means the concentration at half of the fitted maximal effect; nearly all actives have a fitted effect of over 55% in size
#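 Seeded 400 DT40-hTDP1 cells/well (vehicle DMSO, no 20 nM CPT); pinned compounds; ≥48 hr at 37 °C; CellTiter-Glo luminescence as viability measure.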
# LDHA inh: blocks human lactate dehydrogenase A. P00338. purified LDHA, NADH/diaphorase-resazurin fluorescence; stronger effect = lower value. activity change, % (values are at about 110 or 230 µM). 480,000 compounds, 0.15% hits. AID 1347041; in the data active means activity change below about -30%; inconclusive means mostly about -25% to -30%;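 further: plate controls were DMSO wells for no effect and wells without enzyme for full effect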
#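 Enzyme activity of human lactate dehydrogenase 5 (2 nM; 0.06 mM NADH, 0.2 mM pyruvate, 5 min, RT) is measured via a resazurin/diaphorase fluorescence readout of residual NADH.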
# RORgamma inh: inhibitors of mouse ROR gamma transcriptional activity; 310,000 compounds, 5.4% hits; Potency, µM (doses to about 53.6 µM), without a hit: at the top dose activity change, negative = inhibition, hits mostly inhibitors; Drosophila S2 Gal4-RORgamma UAS-luciferase reporter, 20 h; P51450; further: potency means the concentration at half of the fitted maximal effect; nearly all actives have a fitted effect of over 60% in size
# Target sequence (P51450 whole entry, looked up, the tested form may be a part): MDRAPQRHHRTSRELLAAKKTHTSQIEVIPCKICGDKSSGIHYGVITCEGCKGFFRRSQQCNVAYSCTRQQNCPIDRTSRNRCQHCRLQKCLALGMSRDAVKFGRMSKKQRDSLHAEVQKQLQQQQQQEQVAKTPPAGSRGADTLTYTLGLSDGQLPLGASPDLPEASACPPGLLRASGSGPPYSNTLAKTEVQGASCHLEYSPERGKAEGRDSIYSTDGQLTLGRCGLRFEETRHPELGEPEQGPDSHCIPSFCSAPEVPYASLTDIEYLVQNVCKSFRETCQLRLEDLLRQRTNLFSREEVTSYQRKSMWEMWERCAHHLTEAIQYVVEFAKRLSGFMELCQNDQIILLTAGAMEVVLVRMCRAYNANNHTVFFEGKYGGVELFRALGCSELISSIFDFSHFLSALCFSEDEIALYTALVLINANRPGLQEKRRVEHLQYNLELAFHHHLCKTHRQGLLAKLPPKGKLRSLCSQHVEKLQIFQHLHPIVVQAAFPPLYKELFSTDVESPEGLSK
#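 Using a luciferase readout, inhibitors were identified by reduced reporter activity in Drosophila cells coexpressing a copper-inducible Gal4–ROR gamma fusion and UAS-driven Photinus luciferase, incubated 20 hr after 700 uM copper sulfate.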
# IL1B secr inh: inhibitors of inflammasome signaling (IL-1 beta secretion) | THP-1 LPS/ATP IL-1B secretion, AlphaLISA, 16 h; stronger effect = lower value | activity change, % at 57.5 µM | 360,000 compounds, 4.7% hits | AID 743279; in the data active means activity change below about -50%; inconclusive means mostly about -30% to -49%
#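 THP-1 cells pretreated 1 hr with compounds (up to 57.5 uM final), then stimulated with LPS (250 ng/mL final) plus ATP (1.25 mM final); secreted IL-1B measured by AlphaLISA after 16 hr, decreased signal indicating inhibition.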
# VP16 counter: counter-screen for ROR gamma inhibitors: Gal4-VP16 reporter; Drosophila S2 Gal4-VP16 UAS-luciferase, luminescence, 20 h; Potency, µM (series often up to 53.6 µM), without a hit: top-dose activity, negative = inhibition, usual class: inhibitors; 310,000 compounds, 3.5% hits;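 further: Gal4-VP16 expression switched on by copper sulfate through the metallothionein promoter; potency means the concentration at half of the fitted maximal effect; nearly all actives have a fitted effect of over 50% in size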
# TDP1 cell CPT: growth inhibition of DT40 Tdp1-/-;hTDP1 cells with camptothecin (screen for TDP1 inhibitors). chicken DT40 Tdp1-/-;hTDP1 cells + 20 nM CPT, ATP luminescence, 48 h. Potency, µM (highest dose often 46.2 µM), without a hit: at the top dose activity change, negative = growth inhibition, actives largely listed as inhibitors. 420,000 compounds, 12% hits; further: potency means the concentration at half of the fitted maximal effect; nearly all actives have a fitted effect of over 55% in size
#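 Cell growth measured by CellTiter-Glo luminescence after a minimum 48 h, 37 C compound exposure with 20 nM CPT in Tdp1-knockout DT40 cells stably expressing hTDP1, seeded 400/well; qHTS titration format.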
# An asterisk follows results filed as active; u = inconclusive; x = not tested or not shown; [ ] = another dose, or the depositor's remark. Unless noted, the call rests on the fitted dose curve; in most records, active means well fitted curve in the direction sought with a large enough effect; inconclusive means small, poorly fitted or top-dose-only effect, or another doubt; inactive means no such curve, though single readings can be large; an effect the other way counts as inactive or inconclusive. Unless noted, on the % scale 0 is the no-effect control and ±100 the full control effect.
SMILES,TDP1 cell noCPT,LDHA inh,RORgamma inh,IL1B secr inh,VP16 counter,TDP1 cell CPT
O=C(Nc1ccc(C(=O)N2CCN(c3ccc(Cl)cc3)CC2)cc1)C1=CSCCO1,u,1,29%,4,-2%,0%
CCOC(=O)C1=C(C)N=C2SCC(=O)N2C1c1cccc(OC)c1OC (stereo unspecified),x,-1,x,x,x,x
N#Cc1cnc2cc(-c3ccccc3)nn2c1N,-7%,-10,2%,-2,23%,13%
N#CC1(NC(=O)c2csc(-c3cccc(Cl)c3)n2)CCC1,x,0,x,x,x,x
CC(C)C[C@H](NC(=O)c1nc[nH]c1C(=O)NCCCCCNC(=O)OC(C)(C)C)C(=O)OCc1ccccc1,u,5,13µM*,22,6.3µM*,u
CC(C)CCn1nc(C(=O)Nc2ccc(Cl)cc2)c2ccccc2c1=O,x,1,x,x,x,x
Cc1cc(C(=O)N2CCN(c3ccccc3Cl)CC2)c(C)o1,12µM*,1,x,u,x,21µM*
O=C(/C=C/c1ccccc1)N1c2ccccc2Sc2ccc(C(F)(F)F)cc21,-8%,-2,u,-1,u,-9%
CCCCn1cnc2c1c(=O)n(CC(=O)Nc1ccc3c(c1)OCCO3)c(=O)n2Cc1ccccc1,x,-2,x,x,x,x
COc1ccc(Nc2cc(C)nc3nc(-c4ccc(Cl)cc4)nn23)c(OC)c1,x,-18,x,x,x,x
CC(C)(C)n1nnnc1C(c1ccnc2ccccc12)N1CCN(C/C=C/c2ccccc2)CC1 (stereo unspecified),16µM*,1,x,11,x,16µM*
CCCCNc1nc(NCc2ccccc2)nc2ccccc12,8.2µM*,-3,x,-110*,x,21µM*
COc1ccc(NC(=O)CC2C(=O)N(c3ccc(F)cc3)C(=O)N2CCc2sccc2C)cc1 (stereo unspecified),u,-8,x,x,x,u
CCCn1c(SCC(=O)c2cc(C)n(C3CC3)c2C)n[nH]c1=O,-18%,-3,x,-7,x,-8%
Cc1ccc2nc(Cl)c3cc(C(=O)NC4CCCC(C)C4C)sc3c2c1 (stereo unspecified),x,4,x,x,x,x
Cc1ccc(C2=NC3(CCCC3)NC2=S)cc1,-20%,-8,2.5µM*,52,7.9µM*,2%
CCCCC(CC)CNC(=O)C1CCC(CNS(=O)(=O)c2cccc3nsnc23)CC1 (stereo unspecified),21µM*,-5,x,x,x,u
Cc1ccc2nc(C3CCCCC3)[nH]c2c1,u,0,u,-17,u,-8%
COc1ccccc1N(Cc1ccccc1)S(=O)(=O)c1cccc(C(=O)Nc2ncccc2C)c1,u,3,x,-3,x,u
CC(=O)Nc1sc(N/N=C/c2ccc(O)cc2)nc1-c1ccc(C)cc1,11%,1,-28%,-3,3%,-17%
COc1ccccc1N1CCN(c2nnc(-c3ccc(F)cc3)c3ccccc23)CC1,21µM*,-2,-7%,-4,-11%,u
O=S(=O)(c1ccccc1)N(CC(O)Cn1c2ccccc2c2ccccc21)c1ccccc1 (stereo unspecified),u,-1,15%,-53*,-18%,u
COc1ccc(-c2c(C#N)c(SCC(=O)Nc3ccccc3C)nc(C)c2C(=O)Nc2ccc(Cl)cc2)cc1,-14%,0,x,x,x,3%
COc1ccc(CN(C2CCCC2)S(=O)(=O)c2ccc(-n3cnnn3)c(OC)c2)cc1OC,u,-2,44%,-52*,-1%[0.365 µM],u
CCOC(=O)N1CCN(C(=O)c2ccc3c(c2)sc2nc(-c4ccc(OC)cc4)cn23)CC1,23µM*,-3,37%,-21,-6%,u
SMILES,TDP1 cell noCPT,LDHA inh,RORgamma inh,IL1B secr inh,VP16 counter,TDP1 cell CPT
Cc1cc(C)cc(-n2ccnc2SCC(=O)Nc2ccccc2F)c1,16µM*,-1,x,x,x,23µM*
COc1ccc(N2C(=S)NC(C)(C)CC2(C)c2ccc(OC(C)=O)cc2OC(C)=O)cc1 (stereo unspecified),10%,2,10µM*,7,u,13%
CCCCN1C(=O)C(NC(C)=O)c2cc(Br)ccc21 (stereo unspecified),21µM*,-4,20%,17,6%,u
O=C(CCc1ncc(-c2ccc(F)cc2F)o1)NC1CCN(Cc2ccccc2)C1 (stereo unspecified),x,-4,x,x,x,x
Cc1ccc(-c2nc3ccc(Cl)cn3c2CC(C)(C)C)cc1,-27%,4,x,27,x,u
O=C(O)CNc1nc(-c2ccccc2)c2cc([N+](=O)[O-])ccc2n1,u,8,0%,0,-16%,u
CCN(CC)CCNC(=O)c1ccc2c(=O)n3nc(Nc4cccc(Cl)c4C)sc3nc2c1,2.6µM*,-5,x,x,x,4.6µM*
CCOc1ccccc1C=NN=Cc1ccccc1O,-24%,-6,x,17,x,-17%
CCOC(=O)c1sc2cccc(F)c2c1COC(=O)c1cccs1,x,1,x,x,x,x
CCN(Cc1cnn(C)c1)C(=O)c1ccc2nc(Cc3cccc(Cl)c3)oc2c1,23µM*,-1,20%,0,18%,23µM*
O=S1(=O)CCC(N=Nc2c(O)n(Cc3ccccc3)c3ccccc23)C1 (stereo unspecified),u,1,39%,-9,9%,21µM*
Cc1cc(C(=O)CSc2nnc(-c3cccc(F)c3)n2N)c(C)n1Cc1ccc2c(c1)OCO2,23µM*,2,40%,u,u,15µM*
CC(C)C1C(=O)Nc2ccc(S(=O)(=O)NCCc3ccc(Cl)cc3)cc21 (stereo unspecified),23µM*,1,x,x,x,u
O=C(CN1CCN(C(=O)CCC(=O)N2CCC(c3ccccc3)=N2)CC1)Nc1cccc(F)c1,16µM*,-4,x,u,x,16µM*
CCC(=O)Nc1ccc2nc(SCC(=O)N3CCOCC3)sc2c1,-7%,-11,-4%,0,-14%,1%
N#Cc1nc(-c2ccccc2Cl)oc1N1CCCCC1,9.2µM*,-3,1%,-51*,7%,u

# Screening data (PubChem)
